Source: PubChem BioAssay
Pf apPOL inh: Pf-apPOL DNA polymerase inhibition; Recombinant Pf-apPOL, molecular beacon fluorescence, 1.5 h; inhibition, % at 10 µM; 210,000 compounds, 0.25% hits; AID 1794808
mHTT CaM bind: inhibitors of human mutant huntingtin-calmodulin interaction; AlphaScreen His-mHTT/GST-CaM binding, luminescence; inhibition, % at 15 µM; 190,000 compounds, 3.6% hits; AID 1671202;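 also: 0% = both proteins with DMSO and 100% = one protein alone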
Active calls of the source: *; nt = not tested or not shown. In the library only some 3.5% were active in any assay of this set; here they are far more common. Rule as the data show it: active = inhibition above about 50%; inactive = the rest.

SMILES	Pf apPOL inh	mHTT CaM bind
CC(C)(C)c1ccc(C(=O)Nc2c(-c3ccccc3)nc3sccn23)cc1	-2.8	42.0
COc1ccc(NC(=O)C2CC(c3cc(OC)c(OC)c(OC)c3)=NO2)cc1OC (centres undefined)	-4.6	45.9
CCc1ccc(C2C(C#N)=C(SCC(=O)c3cccc([N+](=O)[O-])c3)NC(C)=C2C(C)=O)cc1 (centres undefined)	-3.4	45.4
CC(=O)Oc1cc(C(=O)N(c2ccc(C)cc2)C2C=CS(=O)(=O)C2)cc(OC(C)=O)c1OC(C)=O (centres undefined)	90.1*	96.1*
Cc1ccccc1-n1nc2c(c1NC(=O)/C=C/c1ccccc1)CSC2	-4.1	81.0*
COc1ccc(-c2nnc(C)c(N3CCC(C)CC3)n2)cc1	-2.0	8.1
O=C(C1CC1)N1CCCC(c2ccnc(Nc3cccc(F)c3)n2)C1 (centres undefined)	-3.4	15.9
Cc1ccc(NC(=O)CN2CCc3ccccc3C2C(=O)N2CCC(C)CC2)cc1C (centres undefined)	-3.5	10.5
CCN1CCN(C(=O)CN2C(=O)/C(=C/c3ccc(C(F)(F)F)cc3)Sc3ccccc32)CC1	2.4	68.0*
CCOc1ccc2nc(Nc3ncc4c(n3)CCCC4=O)nc(C)c2c1	-1.3	3.6
CN1CCN(C(=N)C(C#N)=Cc2[nH]c3ccccc3c2O)CC1	1.2	24.0
COc1ccccc1CN1CCc2nc(N3CCN(c4ncccn4)CC3)ncc2C1	4.9	100.2*
NC(=O)c1ccccc1N=Cc1ccc([N+](=O)[O-])o1	1.2	4.0
COc1ccccc1NC(=O)CC1COc2ccccc2NC1=O (centres undefined)	0.0	-3.8
Cn1nc(COCc2ccccc2)c2c1CCN(S(=O)(=O)c1ccccc1)C2	0.4	26.8
CC(C)n1cc2cc(C(=O)N(C)C)sc2c1	1.2	11.7
O=C1CSC(c2ccccc2)N1c1ccc(F)cc1 (centres undefined)	3.0	2.0
Cc1cc(C)n2nc(S(=O)(=O)Nc3cccc(F)c3)nc2n1	-8.6	-3.0
COc1ccc(CN2CCc3nc(N4CCN(c5ccccn5)CC4)ncc3C2)c(OC)c1	-0.2	36.7
Cn1nc(-c2nc(C3CC3)no2)c2c1CCN(C(=O)c1cc(F)ccc1F)C2	-2.5	13.8
O=C1NN(c2ccc(Br)cc2)C(=O)/C1=C/c1cc([N+](=O)[O-])ccc1Cl	0.7	89.0*
Cc1ccc(CSc2nc(CC(=O)NCc3nc4ccccc4[nH]3)cs2)cc1	-13.0	11.4
O=C(Cc1ccccc1Cl)Nc1nnc(COc2ccccc2)o1	-9.2	83.7*
Cc1ccc(C(Nc2cccc(C)n2)c2ccc3cccnc3c2O)cc1 (centres undefined)	2.2	98.0*
COc1ccccc1C1C(C#N)=C(N)SC(N)=C1C#N	-4.9	7.6
